# Test results as given in paper PMC7862700, “An all-to-all approach to the identification of sequence-specific readers for epigenetic DNA modifications on cytosine”.
# Assays:
# Assay in all cases: DAPPL (digital affinity profiling via proximity ligation, sequencing); 10 mM Tris-HCl pH 7.5, 50 mM NaCl, 1 mM DTT, 4% glycerol, room temperature, 30 min; GST-TFs on glutathione beads, 16-mer random dsDNA library, 0.1% formaldehyde crosslink after washing; high values mean tight binding
# FEV = molecular target: T1, FEV (Homo sapiens, UniProt Q99581 1-238); details: protein: recombinant; tags: N-terminal GST; dsDNA, one strand shown
# T1 sequence: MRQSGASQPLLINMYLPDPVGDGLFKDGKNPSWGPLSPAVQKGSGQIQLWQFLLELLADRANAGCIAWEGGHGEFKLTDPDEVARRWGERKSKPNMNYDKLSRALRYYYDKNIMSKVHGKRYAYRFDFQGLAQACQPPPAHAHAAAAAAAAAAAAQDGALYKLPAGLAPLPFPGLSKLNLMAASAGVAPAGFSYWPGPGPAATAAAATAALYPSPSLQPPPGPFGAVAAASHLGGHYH
# Method in brief: (§1)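 In yeast, human transcription factors were expressed with a GST fusion, then pulled down on glutathione beads and given DNA barcodes. Pooled with a tag-only sample, they were exposed to 200 nmole of a 16-mer random double-stranded DNA library (Tris/NaCl/DTT/glycerol buffer, room temperature, 30 min), washed, crosslinked with 0.1% formaldehyde, proximity-ligated using BsaI/T4 ligase for 1 h at 37 °C, PCR-amplified and read on an Illumina NextSeq500. Each hexamer's frequency of reads for a factor, divided by the matching frequency for the tag-only sample, gives the binding signal.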
# ETV5 = ETV5 (Homo sapiens, UniProt P41161 1-510); details: protein: recombinant; tags: N-terminal GST; dsDNA, one strand shown
# Method in brief: as §1
# HSF1 = HSF1 (Homo sapiens, UniProt Q00613 1-529); details: protein: recombinant; tags: N-terminal GST; chain copies: 3; dsDNA, one strand shown
# Method in brief: as §1
# SPIC = molecular target: T2, SPIC (Homo sapiens, UniProt Q8N5J4 1-248); details: protein: recombinant; tags: N-terminal GST; dsDNA, one strand shown
# T2 sequence: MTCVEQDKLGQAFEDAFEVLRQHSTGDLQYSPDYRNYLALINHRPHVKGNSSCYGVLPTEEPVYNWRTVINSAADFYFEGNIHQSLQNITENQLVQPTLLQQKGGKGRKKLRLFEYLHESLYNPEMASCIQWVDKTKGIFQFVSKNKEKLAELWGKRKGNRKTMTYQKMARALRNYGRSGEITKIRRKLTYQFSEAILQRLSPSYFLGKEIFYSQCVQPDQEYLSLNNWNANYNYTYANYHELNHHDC
# Method in brief: as §1
# ELF4 = ELF4 (Homo sapiens, UniProt Q99607 1-663); details: protein: recombinant; tags: N-terminal GST; dsDNA, one strand shown
# Method in brief: as §1
# ELK4 = molecular target: T3, ELK4 (Homo sapiens, UniProt P28324-2 1-405); details: protein: recombinant; tags: N-terminal GST; dsDNA, one strand shown
# T3 sequence: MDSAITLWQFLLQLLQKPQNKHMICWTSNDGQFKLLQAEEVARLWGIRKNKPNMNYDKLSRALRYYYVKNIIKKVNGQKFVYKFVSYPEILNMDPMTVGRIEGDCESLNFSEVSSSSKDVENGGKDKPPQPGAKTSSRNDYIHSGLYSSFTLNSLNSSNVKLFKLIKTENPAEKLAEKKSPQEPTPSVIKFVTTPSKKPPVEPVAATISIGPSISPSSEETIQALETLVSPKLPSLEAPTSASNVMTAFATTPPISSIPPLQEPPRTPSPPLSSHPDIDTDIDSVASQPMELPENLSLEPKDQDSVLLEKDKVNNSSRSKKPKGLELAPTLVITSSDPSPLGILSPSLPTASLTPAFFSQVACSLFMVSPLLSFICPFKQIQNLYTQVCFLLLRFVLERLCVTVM
# Method in brief: as §1
# ETV2 = molecular target: T4, ETV2 (Homo sapiens, UniProt O00321 1-342); details: protein: recombinant; tags: N-terminal GST; dsDNA, one strand shown
# T4 sequence: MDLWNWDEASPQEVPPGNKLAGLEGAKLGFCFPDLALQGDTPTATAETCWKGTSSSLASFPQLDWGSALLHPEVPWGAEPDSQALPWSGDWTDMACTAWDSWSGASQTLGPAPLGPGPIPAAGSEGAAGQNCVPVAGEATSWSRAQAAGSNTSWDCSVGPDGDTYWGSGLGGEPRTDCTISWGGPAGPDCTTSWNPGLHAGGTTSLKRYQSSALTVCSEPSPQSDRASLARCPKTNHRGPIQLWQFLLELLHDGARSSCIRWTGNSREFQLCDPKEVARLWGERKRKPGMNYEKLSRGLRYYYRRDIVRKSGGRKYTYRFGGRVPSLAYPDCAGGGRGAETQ
# Method in brief: as §1
# ELF3 = molecular target: T5, ELF3 (Homo sapiens, UniProt P78545 1-371); details: protein: recombinant; tags: N-terminal GST; dsDNA, one strand shown
# T5 sequence: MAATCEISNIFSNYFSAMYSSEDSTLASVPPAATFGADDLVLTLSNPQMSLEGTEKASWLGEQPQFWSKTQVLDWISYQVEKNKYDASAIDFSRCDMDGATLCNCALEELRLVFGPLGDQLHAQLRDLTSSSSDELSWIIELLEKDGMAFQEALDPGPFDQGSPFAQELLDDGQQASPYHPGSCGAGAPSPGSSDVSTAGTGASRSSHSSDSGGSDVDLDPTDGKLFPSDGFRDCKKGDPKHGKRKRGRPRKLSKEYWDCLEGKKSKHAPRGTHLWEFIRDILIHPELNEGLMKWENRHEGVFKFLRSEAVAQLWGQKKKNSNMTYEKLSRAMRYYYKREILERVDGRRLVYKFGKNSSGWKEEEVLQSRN
# Method in brief: as §1
# CRX = CRX (Homo sapiens, UniProt O43186 1-299); details: protein: recombinant; tags: N-terminal GST; dsDNA, one strand shown
# Method in brief: as §1
# ETV1 = ETV1 (Homo sapiens, UniProt P50549 1-477); details: protein: recombinant; tags: N-terminal GST; dsDNA, one strand shown
# Method in brief: as §1
# ERF = molecular target: T6, ERF (Homo sapiens, UniProt P50548 1-548); details: protein: recombinant; tags: N-terminal GST; dsDNA, one strand shown
# T6 sequence: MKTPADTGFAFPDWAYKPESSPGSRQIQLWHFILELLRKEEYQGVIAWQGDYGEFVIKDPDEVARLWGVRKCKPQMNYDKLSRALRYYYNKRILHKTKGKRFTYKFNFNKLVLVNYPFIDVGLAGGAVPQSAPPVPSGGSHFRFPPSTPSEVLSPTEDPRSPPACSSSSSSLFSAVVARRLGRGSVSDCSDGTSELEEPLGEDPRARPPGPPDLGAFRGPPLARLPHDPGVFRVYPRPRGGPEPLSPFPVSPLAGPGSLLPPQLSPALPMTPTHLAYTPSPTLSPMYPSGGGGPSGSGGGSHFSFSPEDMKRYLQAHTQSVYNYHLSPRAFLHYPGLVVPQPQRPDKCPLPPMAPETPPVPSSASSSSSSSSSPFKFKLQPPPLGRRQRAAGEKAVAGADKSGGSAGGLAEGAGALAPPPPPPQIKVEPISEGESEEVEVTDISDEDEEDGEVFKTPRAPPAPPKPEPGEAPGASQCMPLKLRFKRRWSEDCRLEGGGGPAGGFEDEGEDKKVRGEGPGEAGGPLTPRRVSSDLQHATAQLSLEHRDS
# Method in brief: as §1
# ETV3L = molecular target: T7, ETV3L (Homo sapiens, UniProt Q6ZN32 1-361); details: protein: recombinant; tags: N-terminal GST; dsDNA, one strand shown
# T7 sequence: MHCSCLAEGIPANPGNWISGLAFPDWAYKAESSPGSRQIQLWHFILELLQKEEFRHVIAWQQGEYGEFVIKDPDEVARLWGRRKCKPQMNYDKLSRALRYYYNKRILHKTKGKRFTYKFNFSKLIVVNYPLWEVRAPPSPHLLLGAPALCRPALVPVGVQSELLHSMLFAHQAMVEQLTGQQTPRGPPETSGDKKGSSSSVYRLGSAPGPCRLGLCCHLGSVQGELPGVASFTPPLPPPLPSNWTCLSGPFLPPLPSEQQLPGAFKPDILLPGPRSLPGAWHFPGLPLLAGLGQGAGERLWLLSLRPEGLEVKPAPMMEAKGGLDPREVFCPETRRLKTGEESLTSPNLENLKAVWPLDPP
# Method in brief: as §1
# ETS2 = molecular target: T8, ETS2 (Homo sapiens, UniProt P15036 1-469); details: protein: recombinant; tags: N-terminal GST; dsDNA, one strand shown
# T8 sequence: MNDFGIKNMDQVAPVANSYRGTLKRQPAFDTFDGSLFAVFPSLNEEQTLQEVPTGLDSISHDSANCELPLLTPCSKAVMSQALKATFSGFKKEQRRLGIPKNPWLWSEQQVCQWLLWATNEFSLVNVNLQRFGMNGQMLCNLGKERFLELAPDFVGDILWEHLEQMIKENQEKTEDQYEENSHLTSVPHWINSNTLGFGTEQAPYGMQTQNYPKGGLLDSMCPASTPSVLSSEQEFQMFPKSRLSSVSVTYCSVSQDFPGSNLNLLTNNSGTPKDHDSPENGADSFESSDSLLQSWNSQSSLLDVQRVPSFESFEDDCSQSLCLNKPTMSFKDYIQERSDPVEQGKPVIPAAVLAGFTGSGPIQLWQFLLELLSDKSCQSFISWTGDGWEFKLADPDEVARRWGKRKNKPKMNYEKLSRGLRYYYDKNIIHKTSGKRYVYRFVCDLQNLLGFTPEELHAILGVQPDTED
# Method in brief: as §1
# SPDEF = molecular target: T9, SPDEF (Homo sapiens, UniProt O95238 1-335); details: protein: recombinant; tags: N-terminal GST; dsDNA, one strand shown
# T9 sequence: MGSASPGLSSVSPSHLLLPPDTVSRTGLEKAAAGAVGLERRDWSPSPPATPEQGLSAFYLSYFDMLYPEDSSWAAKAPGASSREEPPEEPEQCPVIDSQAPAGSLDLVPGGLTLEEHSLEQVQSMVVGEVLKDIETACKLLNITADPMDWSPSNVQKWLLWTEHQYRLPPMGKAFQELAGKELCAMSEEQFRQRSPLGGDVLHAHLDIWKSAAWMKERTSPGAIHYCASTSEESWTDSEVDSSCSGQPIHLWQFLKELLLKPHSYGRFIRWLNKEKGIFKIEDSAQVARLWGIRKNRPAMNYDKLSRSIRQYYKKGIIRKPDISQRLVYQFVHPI
# Method in brief: as §1
# ETV7 = molecular target: T10, ETV7 (Homo sapiens, UniProt Q9Y603 1-341); details: protein: recombinant; tags: N-terminal GST; dsDNA, one strand shown
# T10 sequence: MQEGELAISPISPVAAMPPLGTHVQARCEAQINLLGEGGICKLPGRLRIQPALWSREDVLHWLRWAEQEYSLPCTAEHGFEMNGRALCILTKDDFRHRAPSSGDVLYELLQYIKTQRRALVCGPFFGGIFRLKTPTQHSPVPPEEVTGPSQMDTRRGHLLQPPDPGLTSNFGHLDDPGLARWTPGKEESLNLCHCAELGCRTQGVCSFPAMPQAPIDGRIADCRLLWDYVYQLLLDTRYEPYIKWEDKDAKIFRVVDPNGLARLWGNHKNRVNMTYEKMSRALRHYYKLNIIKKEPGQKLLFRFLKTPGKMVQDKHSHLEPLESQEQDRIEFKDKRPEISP
# Method in brief: as §1
# ELF5 = molecular target: T11, ELF5 (Homo sapiens, UniProt Q9UKW6-2 1-255); details: protein: recombinant; tags: N-terminal GST; dsDNA, one strand shown
# T11 sequence: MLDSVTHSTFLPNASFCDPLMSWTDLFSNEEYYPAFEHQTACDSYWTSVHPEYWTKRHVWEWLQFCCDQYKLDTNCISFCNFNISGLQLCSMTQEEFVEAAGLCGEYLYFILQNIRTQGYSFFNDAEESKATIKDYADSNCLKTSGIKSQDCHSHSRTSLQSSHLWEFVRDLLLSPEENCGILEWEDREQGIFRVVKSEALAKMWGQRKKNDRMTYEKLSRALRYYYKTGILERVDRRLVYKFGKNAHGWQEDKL
# Method in brief: as §1
# ETV3 = molecular target: T12, ETV3 (Homo sapiens, UniProt P41162-2 1-143); details: protein: recombinant; tags: N-terminal GST; dsDNA, one strand shown
# T12 sequence: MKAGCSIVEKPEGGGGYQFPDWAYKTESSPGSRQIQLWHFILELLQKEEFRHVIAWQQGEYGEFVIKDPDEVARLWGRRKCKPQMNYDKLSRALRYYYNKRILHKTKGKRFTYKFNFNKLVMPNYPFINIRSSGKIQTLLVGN
# Method in brief: as §1
# ETV6 = ETV6 (Homo sapiens, UniProt P41212 1-452); details: protein: recombinant; tags: N-terminal GST; dsDNA, one strand shown
# Method in brief: as §1
# CRX, sequence (O43186 whole entry): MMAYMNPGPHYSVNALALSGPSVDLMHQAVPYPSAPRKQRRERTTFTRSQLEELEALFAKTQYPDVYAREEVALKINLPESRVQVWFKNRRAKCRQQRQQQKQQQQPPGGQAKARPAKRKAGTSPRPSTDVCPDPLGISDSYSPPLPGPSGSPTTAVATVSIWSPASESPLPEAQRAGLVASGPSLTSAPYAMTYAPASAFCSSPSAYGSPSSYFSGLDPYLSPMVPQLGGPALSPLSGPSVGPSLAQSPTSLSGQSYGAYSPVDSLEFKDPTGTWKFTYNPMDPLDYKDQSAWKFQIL
# ELF4, sequence (Q99607 whole entry): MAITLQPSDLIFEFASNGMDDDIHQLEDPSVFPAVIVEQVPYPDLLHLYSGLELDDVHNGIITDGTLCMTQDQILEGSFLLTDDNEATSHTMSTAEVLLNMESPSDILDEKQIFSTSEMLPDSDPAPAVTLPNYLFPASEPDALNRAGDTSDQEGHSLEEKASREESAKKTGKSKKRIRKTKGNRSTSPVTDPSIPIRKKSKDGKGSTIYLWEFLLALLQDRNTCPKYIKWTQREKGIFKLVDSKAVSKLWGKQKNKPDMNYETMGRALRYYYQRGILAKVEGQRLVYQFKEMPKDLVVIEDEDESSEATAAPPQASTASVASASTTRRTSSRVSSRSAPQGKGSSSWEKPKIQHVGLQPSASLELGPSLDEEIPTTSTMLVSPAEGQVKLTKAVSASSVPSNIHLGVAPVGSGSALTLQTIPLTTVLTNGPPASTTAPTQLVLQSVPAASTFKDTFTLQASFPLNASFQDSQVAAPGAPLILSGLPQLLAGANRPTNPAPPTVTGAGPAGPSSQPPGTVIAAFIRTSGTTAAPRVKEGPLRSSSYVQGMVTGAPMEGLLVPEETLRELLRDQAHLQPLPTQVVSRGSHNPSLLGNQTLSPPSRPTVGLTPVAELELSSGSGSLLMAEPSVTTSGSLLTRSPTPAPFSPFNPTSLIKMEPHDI
# ETV6, sequence (P41212 whole entry): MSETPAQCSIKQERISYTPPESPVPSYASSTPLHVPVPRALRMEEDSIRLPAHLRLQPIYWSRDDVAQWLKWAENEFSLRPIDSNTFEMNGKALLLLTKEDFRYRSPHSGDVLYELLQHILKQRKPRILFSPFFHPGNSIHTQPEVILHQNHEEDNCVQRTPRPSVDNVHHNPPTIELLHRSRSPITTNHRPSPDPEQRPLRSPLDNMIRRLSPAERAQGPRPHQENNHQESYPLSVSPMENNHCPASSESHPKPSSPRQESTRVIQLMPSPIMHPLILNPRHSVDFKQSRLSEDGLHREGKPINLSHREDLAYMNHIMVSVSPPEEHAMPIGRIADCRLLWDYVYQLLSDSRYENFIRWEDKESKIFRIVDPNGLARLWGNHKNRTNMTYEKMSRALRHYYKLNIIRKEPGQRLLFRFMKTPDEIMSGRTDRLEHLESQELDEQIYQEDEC
# ETV1, sequence (P50549 whole entry): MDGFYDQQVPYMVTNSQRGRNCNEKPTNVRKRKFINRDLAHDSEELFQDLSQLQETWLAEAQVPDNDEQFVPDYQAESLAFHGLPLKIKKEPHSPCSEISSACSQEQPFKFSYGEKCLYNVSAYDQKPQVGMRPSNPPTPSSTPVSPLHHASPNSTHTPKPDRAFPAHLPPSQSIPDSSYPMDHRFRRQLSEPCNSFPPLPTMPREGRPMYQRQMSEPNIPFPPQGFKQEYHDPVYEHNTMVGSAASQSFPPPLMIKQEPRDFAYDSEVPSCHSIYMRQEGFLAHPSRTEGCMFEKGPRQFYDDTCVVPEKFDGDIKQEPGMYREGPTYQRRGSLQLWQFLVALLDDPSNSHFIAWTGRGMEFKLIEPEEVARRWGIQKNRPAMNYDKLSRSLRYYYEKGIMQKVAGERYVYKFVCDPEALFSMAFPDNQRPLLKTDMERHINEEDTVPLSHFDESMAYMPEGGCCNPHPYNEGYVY
# HSF1, sequence (Q00613 whole entry): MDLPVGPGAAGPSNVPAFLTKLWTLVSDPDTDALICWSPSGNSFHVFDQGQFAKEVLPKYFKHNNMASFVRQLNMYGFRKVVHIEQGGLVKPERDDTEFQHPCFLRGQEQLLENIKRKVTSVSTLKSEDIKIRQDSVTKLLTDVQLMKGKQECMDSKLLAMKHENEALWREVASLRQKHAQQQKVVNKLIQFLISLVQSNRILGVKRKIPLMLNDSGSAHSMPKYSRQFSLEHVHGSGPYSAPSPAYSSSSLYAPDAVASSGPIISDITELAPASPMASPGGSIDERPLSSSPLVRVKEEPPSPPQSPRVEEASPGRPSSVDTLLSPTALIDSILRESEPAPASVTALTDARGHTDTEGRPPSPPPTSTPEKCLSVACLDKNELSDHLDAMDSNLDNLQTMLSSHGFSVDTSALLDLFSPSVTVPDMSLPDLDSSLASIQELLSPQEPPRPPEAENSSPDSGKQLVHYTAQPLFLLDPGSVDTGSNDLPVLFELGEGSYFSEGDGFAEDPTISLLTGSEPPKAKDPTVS
# ETV5, sequence (P41161 whole entry): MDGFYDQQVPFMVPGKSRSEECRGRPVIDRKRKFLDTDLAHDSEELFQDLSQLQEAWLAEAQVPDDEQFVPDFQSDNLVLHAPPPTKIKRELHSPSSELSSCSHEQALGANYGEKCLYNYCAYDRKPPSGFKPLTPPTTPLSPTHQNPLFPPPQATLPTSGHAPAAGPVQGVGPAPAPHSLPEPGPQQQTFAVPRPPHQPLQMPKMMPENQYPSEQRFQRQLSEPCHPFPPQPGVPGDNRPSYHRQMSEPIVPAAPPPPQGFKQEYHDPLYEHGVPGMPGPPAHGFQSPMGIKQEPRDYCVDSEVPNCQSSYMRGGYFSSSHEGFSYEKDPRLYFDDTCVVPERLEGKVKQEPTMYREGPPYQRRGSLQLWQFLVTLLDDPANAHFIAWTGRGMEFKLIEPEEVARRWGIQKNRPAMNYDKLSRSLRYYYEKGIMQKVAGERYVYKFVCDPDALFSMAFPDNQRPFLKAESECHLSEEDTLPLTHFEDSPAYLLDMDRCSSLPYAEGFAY
sequence,measurement,setting,value
CTATTG,binding signal,FEV,"1.24 fold enrichment (6-mer frequency, TF over GST control)"
same,binding signal,ETV5,"1.31 fold enrichment (6-mer frequency, TF over GST control)"
same,binding signal,HSF1,"1.1 fold enrichment (6-mer frequency, TF over GST control)"
same,binding signal,SPIC,"1.4 fold enrichment (6-mer frequency, TF over GST control)"
same,binding signal,ELF4,"1.28 fold enrichment (6-mer frequency, TF over GST control)"
same,binding signal,ELK4,"1.29 fold enrichment (6-mer frequency, TF over GST control)"
same,binding signal,ETV2,"1.31 fold enrichment (6-mer frequency, TF over GST control)"
same,binding signal,ELF3,"1.39 fold enrichment (6-mer frequency, TF over GST control)"
same,binding signal,CRX,"1.14 fold enrichment (6-mer frequency, TF over GST control)"
same,binding signal,ETV1,"1.36 fold enrichment (6-mer frequency, TF over GST control)"
same,binding signal,ERF,"1.37 fold enrichment (6-mer frequency, TF over GST control)"
same,binding signal,ETV3L,"1.27 fold enrichment (6-mer frequency, TF over GST control)"
same,binding signal,ETS2,"1.35 fold enrichment (6-mer frequency, TF over GST control)"
same,binding signal,SPDEF,"1.18 fold enrichment (6-mer frequency, TF over GST control)"
same,binding signal,ETV7,"1.25 fold enrichment (6-mer frequency, TF over GST control)"
same,binding signal,ELF5,"1.23 fold enrichment (6-mer frequency, TF over GST control)"
same,binding signal,ETV3,"1.42 fold enrichment (6-mer frequency, TF over GST control)"
same,binding signal,ETV6,"1.35 fold enrichment (6-mer frequency, TF over GST control)"
